Source: the supplement of paper PMC10127200
Where a name gives a salt, the structure may show the parent alone.

Key:
Test in all cases: Euclidean distance of Cell Painting phenotypic profile (signed KS, 77 features) to DMSO centroid (dimensionless distance); 5 or 10 uM (library dependent); higher = stronger phenotypic change vs DMSO (phenoactivity)
Details in all cases: 48 h
[1] = system: 786-O
Outline: (§1)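 Five cancer lines and a healthy fibroblast line received library compounds at 10 or 5 uM (library-dependent, 0.1% DMSO final) for 48 h. Stained cells were imaged confocally at 20X (9 fields/well). Harmony extracted 77 features, each scored as a signed Kolmogorov-Smirnov statistic against same-plate vehicle wells. Profiles were plate-position corrected, correlation-weighted and replicate-averaged at the top dose. Phenoactivity is the Euclidean distance from each profile to the median vehicle profile.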

[2] = system: A549
Outline: as §1

[3] = system: DU145
Outline: as §1

[4] = system: FB
Outline: as §1

[5] = system: HEPG2
Outline: as §1

[6] = system: OVCAR4
Outline: as §1

Structure (SMILES) | Euclidean distance [1] | Euclidean distance [2] | Euclidean distance [3] | Euclidean distance [4] | Euclidean distance [5] | Euclidean distance [6]
COc1ccc(-c2cc(=O)c3c(OC)c(OC)c(OC)c(OC)c3o2)cc1OC [Nobiletin] | 0.695 | 0.706 | 1 | 0.95 | 1.47 | 0.897
CNCC[C@H](Oc1cccc2ccccc12)c1cccs1 [Duloxetine HCl] | 1.15 | 1.43 | 1.55 | 1.48 | 2.34 | 1.46
CCN(CC)Cc1cc(Nc2ccnc3cc(Cl)ccc23)ccc1O [Amodiaquine] | 2.2 | 2.16 | 1.37 | 3.19 | 2.51 | 2.02
C=C1CC[C@H](O)C/C1=C/C=C1\CCC[C@]2(C)[C@@H]([C@H](C)/C=C/[C@H](C)C(C)C)CC[C@@H]12 [Vitamin D2] | 2.59 | 0.759 | 5.76 | 1.38 | 2.02 | 2.05
Cn1nnc2c(C(N)=O)ncn2c1=O [Temozolomide] | 1.44 | 0.97 | 2.71 | 0.972 | 1.44 | 0.619
O=C(Nc1ccccc1)c1cc([N+](=O)[O-])ccc1Cl | 0.848 | 0.897 | 0.645 | 1.15 | 0.832 | 1.2
NC(=S)N/N=C/c1ncccc1N [Triapine] | 3.56 | 2.65 | 3.67 | 3.09 | 2.83 | 3.6
CC[C@H]1OC(=O)[C@@](C)(F)C(=O)[C@H](C)[C@@H](O[C@@H]2O[C@H](C)C[C@H](N(C)C)[C@H]2O)[C@](C)(OC)C[C@@H](C)C(=O)[C@H](C)[C@H]2N(CCCCn3cc(-c4cccc(N)c4)nn3)C(=O)O[C@]12C [Solithromycin] | 1.63 | 1.89 | 1.57 | 1.86 | 2.27 | 0.99
COc1cc(OC)c2c(=O)[nH]c(-c3cc(C)c(OCCO)c(C)c3)nc2c1 [Apabetalone (RVX-208)] | 1.25 | 0.468 | 1.25 | 0.996 | 0.48 | 0.642
CC(COc1ccccc1)NC(C)C(O)c1ccc(O)cc1 (stereo unspecified) [Isoxsuprine hydrochloride] | 1.44 | 0.704 | 0.854 | 1.28 | 0.54 | 1.1
Nc1c(Br)cc(Br)cc1CN[C@H]1CC[C@H](O)CC1 [Ambroxol] | 1.17 | 0.59 | 0.867 | 0.611 | 0.645 | 0.78
COc1cc2/c(=N/c3ccc(Br)cc3F)nc[nH]c2cc1OCC1CCN(C)CC1 [Vandetanib (ZD6474)] | 1.3 | 2.59 | 2.38 | 2.66 | 1.7 | 2.94
Cc1cc2c(cc1CC(=O)c1sccc1S(=O)(=O)Nc1onc(C)c1Cl)OCO2 [Sitaxentan sodium] | 0.839 | 0.821 | 0.942 | 0.796 | 0.95 | 1.46
Cc1nnc(SCC2=C(C(=O)O)N3C(=O)[C@@H](NC(=O)Cn4cnnn4)[C@H]3SC2)s1 [Cefazolin Sodium] | 0.929 | 0.587 | 0.958 | 0.961 | 1.06 | 1.27
CCOC(=O)c1ccc(N2NC(=O)C(=Cc3ccc([N+](=O)[O-])o3)C2=O)cc1 | 1.51 | 1.47 | 1.17 | 0.999 | 0.851 | 1.17
CCn1nc(C(=O)O)c(=O)c2cc3c(cc21)OCO3 [Cinoxacin] | 1.03 | 1.18 | 0.942 | 1.56 | 0.617 | 1
C[C@H](Nc1ncnc2[nH]cnc12)c1cc2ccc(F)cc2nc1-c1ccccn1 | 0.651 | 0.745 | 1.41 | 1.61 | 1.01 | 1.19
COc1cc(O)c(C(=O)Nc2nc(C(=O)NCCN(C(C)C)C(C)C)cs2)cc1OC [Acotiamide] | 1.22 | 0.413 | 0.881 | 0.785 | 0.356 | 0.831
Nc1nc(CC(=O)Nc2ccc(CCNC[C@H](O)c3ccccc3)cc2)cs1 [Mirabegron] | 0.989 | 1.17 | 1.1 | 1.21 | 0.802 | 1.68
CCc1cc2c(cc1N1CCC(N3CCOCC3)CC1)C(C)(C)c1[nH]c3cc(C#N)ccc3c1C2=O | 1.54 | 2.54 | 0.905 | 1.15 | 0.968 | 1.01
CC(NCCc1ccc(O)cc1)C(O)c1ccc(O)cc1 (stereo unspecified) [Ritodrine HCl] | 1.08 | 0.752 | 0.998 | 1.01 | 0.393 | 0.728
OC[C@H]1O[C@@H](c2ccc(Cl)c(Cc3ccc(O[C@H]4CCOC4)cc3)c2)[C@H](O)[C@@H](O)[C@@H]1O | 0.965 | 0.753 | 1.39 | 0.912 | 0.52 | 0.801
NCCCCC(NC(=O)C1CCCN1C(=O)C1CSSCC(N)C(=O)NC(Cc2ccc(O)cc2)C(=O)NC(Cc2ccccc2)C(=O)NC(CCC(N)=O)C(=O)NC(CC(N)=O)C(=O)N1)C(=O)NCC(N)=O (stereo unspecified) [Lypressin Acetate] | 1.39 | 0.851 | 1.08 | 1.11 | 0.477 | 1.48

Structure (SMILES) | Euclidean distance [1] | Euclidean distance [2] | Euclidean distance [3] | Euclidean distance [4] | Euclidean distance [5] | Euclidean distance [6]
C[C@@H](O[C@H]1OCCN(Cc2nn(P(=O)(O)O)c(=O)[nH]2)[C@H]1c1ccc(F)cc1)c1cc(C(F)(F)F)cc(C(F)(F)F)c1 [Fosaprepitant dimeglumine salt] | 1.86 | 1.37 | 1.18 | 1.21 | 1.4 | 0.995
CC(C)=CCC/C(C)=C/CC/C(C)=C/CC/C(C)=C/CC/C(C)=C/CC/C(C)=C/CC1=C(C)C(=O)c2ccccc2C1=O [Vitamin K2] | 1.17 | 1.16 | 1.1 | 0.823 | 0.747 | 1.54
Cc1ccc(NCCCc2ccccc2)c(N)c1 | 0.637 | 0.572 | 0.826 | 0.816 | 0.57 | 0.53
CC(C)Cc1ccc(C(C)C(=O)O)cc1 (stereo unspecified) [Ibuprofen] | 0.948 | 0.452 | 0.996 | 0.827 | 0.86 | 0.689
COc1cc(F)c(C(C)C)cc1-c1ccc(C(F)(F)F)cc1CN1C(=O)O[C@H](c2cc(C(F)(F)F)cc(C(F)(F)F)c2)[C@@H]1C [Anacetrapib (MK-0859)] | 0.703 | 0.903 | 1.12 | 0.869 | 1.84 | 0.709
COc1cc(NC(=O)c2ccc(-c3ccc(Cl)cc3)o2)cc(OC)c1 | 0.91 | 1.46 | 1.23 | 0.788 | 1.04 | 1.48
COC(=O)C1=C(C)NC(C)=C(C(=O)OCCN2CCN(C(c3ccccc3)c3ccccc3)CC2)C1c1cccc([N+](=O)[O-])c1 (stereo unspecified) [Manidipine 2HCl] | 1.93 | 2.35 | 1.3 | 1.11 | 1.84 | 1.95
CC1CS(=O)(=O)CCN1/N=C/c1ccc([N+](=O)[O-])o1 (stereo unspecified) [Nifurtimox] | 1.55 | 0.675 | 1.08 | 0.936 | 1.04 | 1.33
N=C(N)c1ccc(N=NNc2ccc(C(=N)N)cc2)cc1 [Diminazene Aceturate] | 1.25 | 1.11 | 1.1 | 0.72 | 2.06 | 0.868
Cc1c(C(=O)N2CCOc3ccc(-c4ccc(N)nc4)cc3C2)ccc(S(C)(=O)=O)c1F | 2.49 | 2.65 | 1.99 | 3.46 | 2.59 | 3.43
COc1cc(Br)c(Nc2nc(-c3c(C)nc4ncccn34)cs2)c(Br)c1 | 3.62 | 2.67 | 2.18 | 2.66 | 4.16 | 1.63
C=CC(=O)Nc1cccc(Nc2nc(Nc3ccc(N4CCN(C(C)=O)CC4)cc3OC)ncc2C(F)(F)F)c1 | 1.04 | 0.866 | 0.799 | 1.01 | 0.62 | 0.883
CC[C@H](C)C(=O)O[C@H]1CCC=C2C=C[C@H](C)[C@H](CC[C@@H]3C[C@@H](O)CC(=O)O3)[C@H]21 [Mevastatin] | 2.6 | 1.88 | 0.707 | 3.12 | 1.43 | 1.64
CC[C@]1(O)C[C@@H]2CN(CCc3c([nH]c4ccccc34)[C@@](C(=O)OC)(c3cc4c(cc3OC)N(C)[C@H]3[C@@](O)(C(=O)OC)[C@H](OC(C)=O)[C@]5(CC)C=CCN6CC[C@]43[C@@H]65)C2)C1 [Vinblastine sulfate] | 3.25 | 3.68 | 4.31 | 3.49 | 3.33 | 3
COCC(=O)Nc1c(I)c(C(=O)NCC(O)CO)c(I)c(C(=O)N(C)CC(O)CO)c1I (stereo unspecified) [Iopromide] | 1.53 | 0.999 | 0.749 | 1.04 | 0.445 | 1.07
CCOc1ccc(C[C@H]2NC(=O)CCSSC[C@@H](C(=O)N3CCC[C@H]3C(=O)N[C@@H](CCCN)C(=O)NCC(N)=O)NC(=O)[C@H](CC(N)=O)NC(=O)[C@H]([C@@H](C)O)NC(=O)[C@H]([C@@H](C)CC)NC2=O)cc1 [Atosiban Acetate] | 1.21 | 1.46 | 1.05 | 1.59 | 1.37 | 1.9
Oc1c(I)cc(I)c2cccnc12 [Diiodohydroxyquinoline] | 1.24 | 1.68 | 0.746 | 1.01 | 0.677 | 1.2
O=C1C(O)=C([C@H]2CC[C@H](c3ccc(Cl)cc3)CC2)C(=O)c2ccccc21 [Atovaquone] | 1.3 | 0.846 | 1.08 | 1.41 | 0.566 | 1.08
C=CC(=O)Nc1cccc(Sc2nc(Nc3ccc(N4CCN(C)CC4)cc3)ncc2Cl)c1 | 2.96 | 3.04 | 2.04 | 3.82 | 3.02 | 2.64
CCN(CC)CCNC(=O)c1cc(S(C)(=O)=O)ccc1OC [Tiapride Hydrochloride] | 0.725 | 0.496 | 0.652 | 0.955 | 0.542 | 0.874
CNS(=O)(=O)Cc1ccc2[nH]cc(CCN(C)C)c2c1 [Sumatriptan Succinate] | 1.54 | 1.49 | 0.753 | 1.35 | 0.966 | 1.66
Oc1cc(O)c2c(c1)O[C@H](c1ccc(O)c(O)c1)[C@H](O)C2 [(-)Epicatechin] | 1.1 | 0.627 | 0.705 | 1.15 | 0.982 | 1.04
O=C(O)c1ccc2nc(-c3cc(Cl)cc(Cl)c3)oc2c1 [Tafamidis] | 1.52 | 0.941 | 1.1 | 0.77 | 0.971 | 1.21
